Measured values from PubChem BioAssay AID1159580 (chemical genetic matrix, 2015).
The campaign covered roughly 5,500 compounds. About 2,000 (36%) were called active. About 18% were inconclusive and are not listed. Cut-off read from the data, not from the text of the source: active = normalized growth mostly below about 0.91 (no sharp cut-off); inconclusive = no clear call, values can overlap the other calls; inactive = mostly above about 0.92. This is one part of the list.

Assay: chemical genetic growth profiling, strain panel (AID 1159580);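 note: tested at 20 µM; growth read once vehicle control cultures reached saturation at 30 °C; 1 = growth at the plate median or of vehicle wells; lower values mean less growth of the strain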
Settings: S. cerevisiae deletion strains, growth OD
[1] = locus YAL040C, strain CLN3, active compounds read low
[2] = locus YCL061C, strain MRC1 (second series), active compounds read low
[3] = locus YDR363W, strain ESC2, active compounds read low
[4] = locus YER002W, strain NOP16, active compounds read low
[5] = locus YJR075W, strain HOC1, active compounds read low
[6] = locus YMR263W, strain SAP30, active compounds read low
[7] = locus YNL197C, strain WHI3, active compounds read low
[8] = locus YNL224C, strain SQS1, active compounds read low
[9] = locus YNL322C, strain KRE1, active compounds read low
[10] = locus YOR083W, strain WHI5 (second series), active compounds read low
[11] = locus YPL241C, strain CIN2, active compounds read low

Measured: normalized growth

O=C1NCN(c2ccccc2)C12CCN(CCCC(c1ccc(F)cc1)c1ccc(F)cc1)CC2
inactive: locus YAL013W, strain DEP1, active compounds read low 1.01 | [1] 0.995 | [2] 1 | locus YDR150W, strain NUM1, active compounds read low 0.987 | [3] 0.992 | [4] 1.03 | [5] 0.998 | [6] 1 | locus YNL128W, strain TEP1, active compounds read low 1.05 | locus YNL153C, strain GIM3, active compounds read low 0.982 | [7] 1.09 | [8] 1.07 | [9] 1 | [10] 1.09 | [11] 1

O=C(CCCN1CCC2(CC1)C(=O)N(CCc1ccc(N=C=S)cc1)CN2c1ccccc1)c1ccc(F)cc1
inactive: [1] 1.04 | [2] 0.982 | [3] 0.972 | [4] 1.03 | locus YGR229C, strain SMI1, active compounds read low 0.984 | [5] 0.968 | [6] 0.987 | locus YMR307W, strain GAS1, active compounds read low 0.982 | locus YNL175C, strain NOP13, active compounds read low 1 | [7] 1.02 | [8] 1.05 | [9] 0.948 | [10] 1.08 | locus YPL055C, strain LGE1, active compounds read low 0.916 | [11] 0.984
